Experimental findings from PubChem BioAssay AID1210 (NMMLSC, 2008) are described below.

Activity calls are given as the source filed them.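 The calls were made as follows: active = blocks over 70% of labeled estradiol binding at 10 µM, or over a set limit at 100 nM; inactive = the rest.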

In the test the target is Estrogen receptor beta (Homo sapiens) (UniProt Q92731). Put plainly: ERbeta ligand binders by competition, primary screen, cell-based, Cos7 ERbeta-GFP, flow cytometry (AID 1210).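 Also: 0% = DMSO vehicle wells and 100% = complete loss of labeled estradiol signal.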 The note with it: fluorescent estrogen binding, stronger effect = higher value. (A flow cytometer gives signals particle by particle.)
Where [1] appears, read: ligand binding inhibition, at 0.1 µM.

Estrogen receptor beta (Homo sapiens), sequence (Q92731 whole entry, looked up): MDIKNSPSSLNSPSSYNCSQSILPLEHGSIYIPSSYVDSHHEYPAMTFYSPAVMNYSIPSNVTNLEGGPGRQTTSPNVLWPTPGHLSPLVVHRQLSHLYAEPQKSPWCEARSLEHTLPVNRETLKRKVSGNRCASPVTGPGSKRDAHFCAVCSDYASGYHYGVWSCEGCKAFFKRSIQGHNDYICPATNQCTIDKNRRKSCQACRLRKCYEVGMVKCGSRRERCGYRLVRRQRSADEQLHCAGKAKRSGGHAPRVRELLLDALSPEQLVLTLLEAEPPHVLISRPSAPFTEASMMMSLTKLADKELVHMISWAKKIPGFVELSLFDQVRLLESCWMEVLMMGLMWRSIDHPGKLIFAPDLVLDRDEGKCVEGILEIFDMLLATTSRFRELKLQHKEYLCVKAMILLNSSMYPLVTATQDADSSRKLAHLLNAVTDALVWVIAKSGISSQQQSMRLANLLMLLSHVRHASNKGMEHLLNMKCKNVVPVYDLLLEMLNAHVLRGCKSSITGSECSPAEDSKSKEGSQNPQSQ

In general, inhibition refers to how much of the control response was suppressed. As for `CC(=O)c1sc2nc(SCC(=O)N3CCCCC3)[nH]c(=O)c2c1C`, the inhibition by setting is: (at 10 µM) 27% (inactive); under setting [1], 12%.
As for `CCC(Sc1ncnc2sc(C)c(C)c12)C(=O)OC` (stereo unspecified), the inhibition was 27% (inactive) (at 10 µM) and 41% under setting [1].
The corresponding values for `COC(=O)c1c(-c2ccncc2)csc1NC(=O)c1ccoc1C` are 52% (inactive) and 1%.
On to `Cc1cc(NC(=O)CSc2cn(CCNC(=O)c3ccc(Cl)cc3)c3ccccc23)no1`, for which the inhibition reads like this: (at 10 µM) 11% (inactive); under setting [1], 31%.
The corresponding values for `Cc1[nH]c2ccc(-c3nnc(SCC(=O)c4ccccc4F)o3)cc2c1C` are 18% (inactive) and 28%.
As for `Cc1snc2sc(C(=O)c3ccc(Br)cc3)c(N)c12`, the inhibition runs as follows: (at 10 µM) 26% (inactive); under setting [1], 20%.
`O=S(=O)(NCc1csc(-c2cccnc2)n1)c1ccc(Cl)s1`: the inhibition is, setting by setting: (at 10 µM) 31% (inactive); under setting [1], 19%.
`COc1ccc(C2CC(c3c(-c4ccccc4)c4cc(Cl)ccc4[nH]c3=O)=NN2S(C)(=O)=O)cc1OC` (stereo unspecified): the inhibition was 1% (inactive) (at 10 µM) and 64% under setting [1].
Regarding `O=C(CSc1nc2ccccc2c(=O)[nH]1)c1ccc(O)c(O)c1`, the inhibition runs as follows: (at 10 µM) 36% (inactive); under setting [1], 14%.
For `Cc1noc(C)c1COC(=O)c1cc2c3ccccc3n(C)c2s1`, in that order: 59% (inactive) and 4%.
For `COC(=O)c1cc(-c2c(C)oc3cc(O)ccc3c2=O)c(C)o1`, in that order: 12% (inactive) and 1%.
For `Cc1ccc(C(=O)NCC(=O)OCC(=O)c2c(N)n(C)c(=O)n(C)c2=O)s1`, in that order: 5% (inactive) and 25%.
As to `Cc1ccc(C(=O)ONc2ccc(N=NC(=O)c3ccccc3O)cc2)cc1`, the inhibition was 58% (inactive) (at 10 µM) and 28% under setting [1].
For `O=C(COC(=O)CC1CCCC1)Nc1cc2c(cc1Cl)C(=O)c1ccccc1C2=O`, in that order: 47% (inactive) and 15%.
Regarding `Cc1cc(N)ccc1N=Nc1c(C)n(C)n(-c2ccccc2)c1=O`, the inhibition (at 10 µM) is 15% (inactive) and the inhibition under setting [1] was 31%.
Turning to `CCn1nnc(NC(=O)CSc2ccc(Cl)cc2)n1`, the inhibition (at 10 µM) was 13% (active) and the inhibition under setting [1] was 68%.
For `Cc1ccc(C(=O)CSC2=C(C#N)C(c3ccco3)CC(=O)N2)c(C)c1` (stereo unspecified), in that order: 54% (inactive) and 14%.
For `Cc1cc(C)c2c(c1)[C@@H]1C=CC[C@@H]1[C@H](c1ccc(S(=O)(=O)N3CCOCC3)cc1)N2`, in that order: 35% (inactive) and 48%.
For `COc1ccccc1-c1nnc2n1N=C(c1ccc(O)c(O)c1)CS2`, in that order: 69% (inactive) and 21%.
On to `O=C(c1cc2c(s1)CCC2)N1CCN(c2ccccc2)CC1`, for which the inhibition was 52% (inactive) (at 10 µM) and 7% under setting [1].
For `O=C1N/C(=C\c2ccc(O)cc2)C(=O)c2ccccc21`, in that order: 21% (inactive) and 1%.
The corresponding values for `O=C(Nc1ccc2oc(-c3ccc4ccccc4c3)nc2c1)c1cccs1` are 42% (inactive) and 36%.
For `COc1cc(C2C(C#N)=C(N)Oc3cc(C)oc(=O)c32)cc2c1OCO2` (stereo unspecified), the inhibition is 32% (inactive) (at 10 µM) and 46% under setting [1].
For the compound `CC(O)C1CCC2C3CC[C@H]4CC(O)CCC4(C)C3CC3(OCCO3)C12C` (stereo partly specified), the inhibition reads like this: (at 10 µM) 18% (inactive); under setting [1], 13%.
In the case of `COc1cccc(-c2[nH]nc3c2C(c2ccoc2)C(C#N)=C(N)O3)c1` (stereo unspecified), the inhibition is, setting by setting: (at 10 µM) 54% (inactive); under setting [1], 29%.
For `CC1(N2CCOCC2)CC2(O)C(=[N+]1[O-])CCc1nonc12` (stereo unspecified), the inhibition reads like this: (at 10 µM) 49% (inactive); under setting [1], 62%.
As for `O=S(=O)(NCC(O)COCc1ccco1)c1cccs1` (stereo unspecified), the inhibition reads like this: (at 10 µM) 12% (inactive); under setting [1], 20%.
The corresponding values for `COc1ccc(OC)c(C2Nc3c(Cl)ccc(C(=O)O)c3C3C=CCC32)c1` (stereo unspecified) are 0% (inactive) and 52%.
On to `O=C(CSc1nc2scc(-c3ccco3)c2c(=O)n1-c1ccccc1)NCC1CCCO1` (stereo unspecified), for which the inhibition (at 10 µM) is 55% (inactive) and the inhibition under setting [1] was 50%.
The corresponding values for `COCCOC(=O)c1[nH]c2c(c1C)C(=O)CC(c1ccco1)C2` (stereo unspecified) are 35% (inactive) and 26%.
The corresponding values for `C/C(=N\Nc1ccc([N+](=O)[O-])cc1)c1cccc(N)c1` are 14% (inactive) and 24%.
For `O=C(Cn1ncc2c(=O)oc3ccccc3c21)Nc1nc2ccccc2s1`, in that order: 35% (inactive) and 7%.
As for `COc1ccc(Cc2nnc(NC(=O)Cc3cccs3)s2)cc1`, the inhibition by setting is: (at 10 µM) 17% (inactive); under setting [1], 29%.
On to `c1ccc(Cc2nnc3sc(-c4ccco4)nn23)cc1`, for which the inhibition is, setting by setting: (at 10 µM) 18% (inactive); under setting [1], 60%.
For `COC(=O)c1ccc(CC(=O)c2c(C)cc(O)cc2O)o1`, in that order: 62% (inactive) and 22%.
The corresponding values for `COCCNC(=O)c1c(N)n(/N=C/c2cccs2)c2nc3ccccc3nc12` are 29% (inactive) and 32%.
As to `O=C(NCc1ccco1)c1cc2c(s1)CSC2`, the inhibition runs as follows: (at 10 µM) 32% (inactive); under setting [1], 12%.
For `Cc1cc2oc(=O)cc(COC(=O)c3n[nH]c4ccccc34)c2cc1C`, in that order: 68% (inactive) and 18%.
The corresponding values for `CC(=O)c1ccc2c(c1)C1C=CCC1C(C(=O)O)N2` (stereo unspecified) are 19% (inactive) and 6%.
The corresponding values for `CCc1nc2sc3ccccc3c(=O)c2c(=O)n1Cc1ccco1` are 46% (active) and 66%.
Take `O=C(Nc1cnn(C23CC4CC(CC(C4)C2)C3)c1)c1cnn2c(C(F)(F)F)cc(-c3ccco3)nc12`: the inhibition was 26% (inactive) (at 10 µM) and 20% under setting [1].
Consider `Cc1nnc(SCC(=O)NC(=O)NCc2ccco2)n1Cc1ccccc1`, for which the inhibition (at 10 µM) was 71% (active) and the inhibition under setting [1] came to 53%.
For `Cc1csc2nc(CCNS(=O)(=O)c3ccc4c(c3)OCCO4)cn12`, in that order: 13% (active) and 87%.
